What all share (type): functional
The target in test [1] is Solute carrier family 2, facilitated glucose transporter member 1 (Homo sapiens) (UniProt P11166). Put plainly: ST_JUDE_LEISH: Cytotoxicity at 2uM final concentration against transgenic Leishmania Mexicana promastigotes LmGLUT1 that are glucose transport deficient and complemented with the human glucose transporter GLUT1. Activity is measured by DNA content using SYBR green in vitro.

Test [2] concerns the target Hexose transporter 1 (Plasmodium falciparum) (UniProt O97467). Put plainly: ST_JUDE_LEISH: Cytotoxicity at 2uM final concentration against transgenic Leishmania Mexicana promastigotes LmPfHT that are glucose transport deficient and complemented with the Plasmodium falciparum hexose transporter. Activity is measured by DNA content using SYBR green in vitro.
Test [3] concerns the target Glucose transporter (Leishmania mexicana) (UniProt O61059). Put plainly: ST_JUDE_LEISH: Cytotoxicity at 2uM final concentration against transgenic Leishmania Mexicana promastigotes LmGT2 that are glucose transport deficient and complemented with the L. Mexicana glucose transporter 2. Activity is measured by DNA content using SYBR green in vitro.

From ChEMBL document CHEMBL3433997, “St. Jude Leishmania screening dataset” (2016) come the findings set out here.

Sequence of Solute carrier family 2, facilitated glucose transporter member 1 (Homo sapiens) (P11166 whole entry): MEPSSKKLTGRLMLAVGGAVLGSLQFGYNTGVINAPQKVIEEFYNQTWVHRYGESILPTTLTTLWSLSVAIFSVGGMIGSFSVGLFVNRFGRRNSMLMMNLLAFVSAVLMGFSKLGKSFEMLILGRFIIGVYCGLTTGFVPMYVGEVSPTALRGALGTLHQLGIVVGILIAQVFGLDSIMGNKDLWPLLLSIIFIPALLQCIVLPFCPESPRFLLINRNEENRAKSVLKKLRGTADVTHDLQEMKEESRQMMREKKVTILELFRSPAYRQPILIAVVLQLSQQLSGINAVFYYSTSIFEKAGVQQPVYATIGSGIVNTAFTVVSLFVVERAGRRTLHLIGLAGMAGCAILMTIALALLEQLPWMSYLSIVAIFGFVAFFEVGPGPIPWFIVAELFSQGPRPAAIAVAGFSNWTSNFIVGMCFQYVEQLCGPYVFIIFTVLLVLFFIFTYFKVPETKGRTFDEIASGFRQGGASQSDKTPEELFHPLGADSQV

As for `CCC(CC)CN1C(=O)C(c2ccccc2)(c2ccccc2)N=C1N`, the inhibition (commonly the drop in the measured response relative to a control, in per cent) in test [1] turned out to be 6.55%; in test [2], 5.61%; in test [3], 6.88%.

`CN(CCc1ccccn1)Cc1ccc(-c2ccc(-c3nc4ccccc4[nH]3)s2)cc1`: the inhibition in test [1] was -0.34%; in test [2], -1.13%; in test [3] it was -2.7%.

For the compound `COc1cccc(CN2CCC3(CC2)CN(C(=O)Nc2ccc(Cl)c(Cl)c2)C3)c1`, the inhibition amounted to 2.87% in test [1], 3.53% in test [2] and 3.35% in test [3].

Consider `Cc1ccc(N2CCN(CCCCNC(=O)c3ccc(NC(=O)c4ccc(Cl)cc4)cc3)CC2)c(C)c1`, for which the inhibition in test [1] was 3.93%; in test [2], 5.9%; in test [3] it was 2.64%.

Consider `CCOC(=O)c1ccc(NC(=O)Nc2cccc(-c3ccc(-c4nc5cc(F)ccc5[nH]4)cc3)c2)cc1`, for which the inhibition in test [1] worked out at 2.21%; in test [2] it was 2.88%; in test [3], 0.33%.

For the compound `O=C(NCCN1CCCC1)N1CCCN(c2ncnc3cc(-c4ccc(F)cc4)sc23)CC1`, the inhibition in test [1] was -1.05%; in test [2], -2.33%; in test [3], 4.44%.

`COc1ccc(CNCc2ccccc2)cc1-c1ccc(OC)c(S(=O)(=O)NCCN2CCCC2)c1`: the figures for the inhibition in test [1], in test [2] and in test [3] were -0.27%, -0.09% and 3.45%, respectively.

As to `CS(=O)(=O)CCNCc1cccc(-c2ccc3c(Nc4ccc(Oc5cccnc5)cc4)ccnc3c2)c1`, the figures for the inhibition in test [1], in test [2] and in test [3] were -1.35%, -1.49% and -3%, respectively.

For `O=C(/C=C/c1ccsc1)N1CCC(CCN2CCC(c3c[nH]c4ccccc34)CC2)CC1`, the inhibition in test [1] was 2.34%; in test [2] it was 3.57%; in test [3], 6.24%.

In the case of `O=C(Nc1cccc(-c2ccc(-c3nc4ccccc4[nH]3)cc2)c1)Nc1ccc(F)c(F)c1F`, the inhibition in test [1] was -2.14%; in test [2] it was 1.23%; in test [3], 2.03%.

Regarding `Cc1cc2c3c(N)nc(N)nc3ccc2n1C`, the figures for the inhibition in test [1], in test [2] and in test [3] were 6.53%, 10.4% and 5.15%, respectively.

With `CN(C)C(CNC(=O)c1cc(-c2ccncc2)c(-c2ccc(NC(=O)Nc3ccccc3)cc2)o1)c1ccccc1` (stereo not drawn), the figures for the inhibition in test [1], in test [2] and in test [3] were -0.56%, -0.15% and -0.82%, respectively.

For `CN1CCCC(CN2CCN(Cc3ccc(-c4ccc(-c5nc6ccccc6[nH]5)s4)cc3)CC2)C1` (stereo not drawn), the results for the inhibition in test [1], in test [2] and in test [3] were 22.9%, 34.8% and 9.58%, respectively.

Turning to `CN(CC(=O)Nc1ccc(F)cc1)C(=O)c1ccc(-c2ccc(F)cc2)o1`, the inhibition in test [1] came to 5.1%; in test [2], 7.16%; in test [3] it was 5.24%.

For the compound `Nc1c2ccccc2nc2cc([N+](=O)[O-])ccc12`, the inhibition was 8.44% in test [1], 9.98% in test [2] and 0.99% in test [3].

For `CCOC(=O)C(=O)N1c2ccc(OCC)cc2-c2c(ssc2=S)C1(C)C`, the inhibition in test [1] was -0.01%; in test [2], 0.3%; in test [3] it was 6.04%.

Regarding `COc1nc2c(CCN3CCC(NCc4ccc5c(n4)NC(=O)CO5)CC3)c(Cl)cnc2cc1F`, the inhibition came to 7.62% in test [1], 8.51% in test [2] and 7.05% in test [3].

With `O=c1cc(NCCCNCc2cc(Cl)c(Cl)cc2Cl)[nH]c2ccccc12`, the inhibition was 0.5% in test [1], -0.04% in test [2] and 0.23% in test [3].

In the case of `CCOc1ccc(OCC(=O)Nc2nc(-c3ccc(OC)cc3)c(C)s2)cc1`, the inhibition in test [1] worked out at 0.75%; in test [2] it was 1.74%; in test [3], 1.45%.

For `COc1ccc2nc(-c3cc(-c4ccc(NC(=O)C(C)C)cc4)cnc3N)[nH]c2c1`, the inhibition in test [1] was found to be 20.8%; in test [2] it was 40.7%; in test [3], 12.9%.

Turning to `CCOc1c(C)cc(C(F)(F)F)cc1CNCCCNc1cc(=O)c2ccccc2[nH]1`, the inhibition in test [1] was determined as 5.27%; in test [2], 5.03%; in test [3] it was 5.79%.

Turning to `CCOc1ccc2[nH]c(C)cc(=NN=Cc3cccc(F)c3)c2c1`, the inhibition in test [1] is -0.81%; in test [2], -2.04%; in test [3], 0.95%.

For `CCN(CC)CCN(Cc1ccc(-c2ccc(C(F)(F)F)cc2)cc1)C(=O)Cn1c(CCc2ccc(F)c(F)c2F)nc(=O)c2ccc(F)cc21`, the values for the inhibition in test [1], in test [2] and in test [3] were 3.42%, 0.08% and -0.03%, respectively.

Consider `Cc1ccc(F)cc1S(=O)(=O)Nc1ccc(CCN2CCC(N3CCCCC3)CC2)cc1`, for which the inhibition in test [1] was 0.5%; in test [2], -0.31%; in test [3], 1.36%.

For the compound `CCCNC(=O)C1CCN(C(c2ccccc2)c2ccc(Cl)c(Cl)c2)CC1` (stereo not drawn), the inhibition in test [1] was determined as 4.42%; in test [2], 5.75%; in test [3] it was 3%.

As for `CC(C)c1ccc(NC(=O)c2ccc(CN3CCCN(CC4CCCCC4)CC3)cc2)cc1`, the inhibition came to 3.95% in test [1], 2.01% in test [2] and 5.69% in test [3].

On to `COc1ccccc1NC(=O)Nc1cccc(-c2cccc(-c3nc4cccc(C)c4[nH]3)c2)c1`, for which the inhibition in test [1] is -1.43%; in test [2] it was 0.52%; in test [3], -1.31%.

As for `Fc1ccc2[nH]c(-c3ccc(-c4ccc(CN5CCC(CCN6CCCCC6)CC5)cc4)cc3)nc2c1`, the results for the inhibition in test [1], in test [2] and in test [3] were 7.35%, 9.43% and 3.31%, respectively.

For `O=C(n1c(-c2cc3ccccc3n2C(=O)C(F)(F)F)cc2ccccc21)C(F)(F)F`, the values for the inhibition in test [1], in test [2] and in test [3] were 4.6%, 1.94% and -0.64%, respectively.

For the compound `CCCOc1cc(Cc2cnc(N)nc2N)cc(OC)c1OC`, the inhibition in test [1] is -1.05%; in test [2], -1.9%; in test [3], -0.03%.

Regarding `Cc1cccc2nc(-c3cccc(-c4ccc(NC(=O)NC5CC5c5ccccc5)cc4)c3)[nH]c12` (stereo not drawn), the results for the inhibition in test [1], in test [2] and in test [3] were 6.4%, 3.69% and 5.64%, respectively.

Turning to `Cc1c(S(=O)(=O)Nc2ccc3nccc(N4CCN[C@H](C)C4)c3c2)sc2ccc(Cl)cc12`, the values for the inhibition in test [1], in test [2] and in test [3] were -0.53%, 0.48% and -2.96%, respectively.

With `CC(C)(C(=O)NCCC1CCN(CCCCCNC(=O)/C=C/c2ccc(Cl)c(Cl)c2)CC1)c1ccc(Cl)cc1`, the inhibition in test [1] amounted to 5.49%; in test [2], 4.45%; in test [3], 4.35%.

`N[C@@H](COc1cccc2c(-c3ccncc3)c(-c3cccc(NC(=O)Nc4ccccc4)c3)nn12)c1ccccc1`: the inhibition was -2.24% in test [1], -1.71% in test [2] and -2.62% in test [3].

With `CC1(C)N=C(N)N=C(N)N1c1ccc(Oc2ccc(Cl)cc2)c(Cl)c1`, the inhibition in test [1] is 0.34%; in test [2], -1.08%; in test [3] it was 2.05%.

Turning to `Fc1ccc2[nH]c(-c3ccc(-c4cccc(CN5CCCCC5)c4)cc3)nc2c1`, the inhibition is 1.59% in test [1], 1.72% in test [2] and 1.72% in test [3].
